The nature of experiment [1]: qHTS of pediatric cancer cell lines to identify multiple opportunities for drug repurposing: Primary screen for OHS-50 cells (AID 1347103). Also: nearly all actives have a fitted effect of over 40% in size. Also: potency is read from the fitted curve at half-maximal effect. The settings on record: OHS-50 osteosarcoma viability, CellTiter-Glo luminescence, 48 h; series mostly up to 57.3 µM. Summed up: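 Cells (500-1,000/well) rested 5 h, then received compounds for 48 h; metabolically active cells were measured by CellTiter-Glo luminescence. Final concentrations spanned up to 46 µM (MIPE, 11-point) or 0.59 nM-46 µM (NPC, 8-point) in primary screens, 11-point in follow-ups.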

Experiment [2] can be described thus: qHTS of pediatric cancer cell lines to identify multiple opportunities for drug repurposing: Primary screen for RD cells (AID 1347104). Also: nearly all actives have a fitted effect of over 55% in size. Also: potency is read from the fitted curve at half-maximal effect. The settings on record: RD rhabdomyosarcoma viability, CellTiter-Glo luminescence, 48 h; series mostly up to 46 µM. The procedure, abridged: (§1)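 Cells seeded at 500-1,000 cells/well in growth media, rested 5 hours at 37 degrees C, 5% CO2, then dosed; MIPE compounds at 11-point (from 0.78 nM) and NPC at 8-point (from 0.59 nM) final concentrations. Viability by CellTiter-Glo luminescence after 48 hours.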

Experiment [3] can be described thus: qHTS of pediatric cancer cell lines to identify multiple opportunities for drug repurposing: Primary screen for control Hh wild type fibroblast cells (AID 1347106).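 Also: a drop in luminescence marks cytotoxicity and a rise apparent proliferation; nearly all actives have a fitted effect of over 55% in size.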 The settings on record: Hh wild-type fibroblast viability, CellTiter-Glo luminescence, 48 h; series mostly up to 46 µM. Summed up:
(§2)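 Cells (500-1,000/well) in growth media were settled 5 h at 37 degrees C, then given compounds for 48 h. Viability was read as CellTiter-Glo luminescence. Primary runs used MIPE at 11 points (0.78 nM-46 µM) and NPC at 8 points (0.59 nM-46 µM); follow-ups used 11 points.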

Experiment [4] is described as follows: qHTS of pediatric cancer cell lines to identify multiple opportunities for drug repurposing: Primary screen for Rh30 cells (AID 1347107). Also: nearly all actives have a fitted effect of over 75% in size. The note with it: Rh30 rhabdomyosarcoma viability, CellTiter-Glo luminescence, 48 h; series mostly up to 46 µM. The procedure, abridged: as §2
Experiment [5] can be described thus: qHTS of pediatric cancer cell lines to identify multiple opportunities for drug repurposing: Primary screen for Rh41 cells (AID 1347108). Also: nearly all actives have a fitted effect of over 70% in size. Also: potency is read from the fitted curve at half-maximal effect. The note with it: Rh41 rhabdomyosarcoma viability, CellTiter-Glo luminescence, 48 h; series mostly up to 46 µM. Summed up:
as §1

Experiment [6] in a line: qHTS of pediatric cancer cell lines to identify multiple opportunities for drug repurposing: Primary screen for MG 63 (6-TG R) cells (AID 1347105). Also: nearly all actives have a fitted effect of over 50% in size. Also: potency is read from the fitted curve at half-maximal effect. The settings on record: MG 63 (6-TG R) viability, CellTiter-Glo, 48 h; series mostly up to 46 µM. The procedure, abridged: as §1
Experiment [7] is described as follows: qHTS of pediatric cancer cell lines to identify multiple opportunities for drug repurposing: Confirmatory screen for NB1643 cells (AID 1347109). Also: nearly all actives have a fitted effect of over 45% in size. The settings on record: NB1643 neuroblastoma cell viability; series mostly up to 45.9 µM. The procedure, abridged: as §2
Experiment [8] is described as follows: qHTS of pediatric cancer cell lines to identify multiple opportunities for drug repurposing: Confirmatory screen for A673 cells (AID 1347110).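 Also: cells exposed to compound for 48 h before the viability read; nearly all actives have a fitted effect of over 65% in size.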 The note with it: A673 Ewing sarcoma cell viability; series mostly up to 45.9 µM. The procedure, abridged: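 A673 cells seeded at 500-1,000 cells/well, rested 5 h, then dosed; primary MIPE 11-point (0.78 nM to 46 µM), NPC (0.59 nM to 46 µM); confirmatory 11-point. CellTiter-Glo luminescence after 48 h.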

Experiment [9] in a line: qHTS of pediatric cancer cell lines to identify multiple opportunities for drug repurposing: Confirmatory screen for BT-12 cells (AID 1347112). Also: nearly all actives have a fitted effect of over 55% in size. The settings on record: BT-12 rhabdoid tumor cells, viability; series mostly up to 45.9 µM. Summed up: as §2
Experiment [10] is described as follows: qHTS of pediatric cancer cell lines to identify multiple opportunities for drug repurposing: Confirmatory screen for SK-N-MC cells (AID 1347111).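 Also: potency is read from the fitted curve at half-maximal effect; cells exposed to compound for 48 h before the readout; nearly all actives have a fitted effect of over 70% in size.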 The note with it: SK-N-MC cell viability; series mostly up to 45.9 µM. Summed up:
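Metabolically active cells were quantified by ATP-dependent luminescence (CellTiter-Glo, 15 min at room temperature) following 48 h treatment. Cells had been plated at 500-1,000 per well and settled for 5 h beforehand.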

SMILES strings stand for the structures. Results filed as inconclusive are left out. Activity calls are given as the source filed them. Calls follow the shape of the dose curve; as a rule, active = well fitted curve in the direction sought with a large enough effect; inconclusive = small, poorly fitted or top-dose-only effect, or another doubt; inactive = no such curve, though single readings can be large; an effect the other way counts as inactive or inconclusive. Where a SMILES comes first, the peptide text is derived from it. [ ]: non-standard residue; d: D form. pGlu = O=C1CC[C@@H](C(=O)O)N1

In the case of `COc1ccc2c(c1)CCCC2=O`, the Potency entry in experiment [1], in experiment [2], in experiment [3], in [4] and in [5] was “inactive” in each case.

With `CCOc1ncc(F)c(=O)[nH]1`, the Potency entry in [1], in experiment [2], in experiment [3], in experiment [4] and in [5] was “inactive” each time.

Take `Nc1ccc(O)cc1`: the Potency result in [1], in [2], in [3], in [4] and in experiment [5] was “inactive” in each case.

Consider `COc1cc(C(=O)OC(COCCC(C)C)CN2CCOCC2)cc(OC)c1OC` (stereo not drawn), for which the Potency entry in experiment [1], in [2], in experiment [3], in [4] and in [5] was “inactive” each time.

As for `CN(C)C(=O)CNC(=O)Cc1ccccc1`, the Potency result in [1], in [2], in [3] and in [4] was “inactive” in each case.

`O=C(O)CNC(=O)CNC(=O)CNC(=O)CSC(=O)c1ccccc1`: the Potency result in experiment [1], in experiment [2], in experiment [6], in experiment [4] and in experiment [5] was “inactive” each time.

`OC1(c2ccc(Cl)c(C(F)(F)F)c2)CCN(CCCC(c2ccc(F)cc2)c2ccc(F)cc2)CC1`: the Potency in experiment [1] is 3.89 µM (active); in [2] it was 21.1 µM (active); in experiment [6] it was 13.3 µM (active); in experiment [5], 16.8 µM (active).

For `CCOC(=O)[C@H](CCc1ccccc1)N[C@@H](C)C(=O)N(CC(=O)O)C1Cc2ccccc2C1`, the Potency result in experiment [1], in experiment [2], in experiment [3] and in experiment [4] was “inactive” throughout.

As for `O=C1CC2(CCCC2)CC(=O)N1CCNCC1COc2ccccc2O1` (stereo not drawn), the Potency entry in experiment [1], in [2], in [3], in experiment [4] and in experiment [5] was “inactive” throughout.

As for `CCN(CC)CC(=O)OCC(=O)[C@@]1(O)CC[C@H]2[C@@H]3CCC4=CC(=O)CC[C@]4(C)[C@H]3[C@@H](O)C[C@@]21C`, the Potency entry in experiment [1], in [2], in experiment [6], in experiment [4], in experiment [5] and in experiment [7] was “inactive” in each case. Also, the Potency result in [8] and in experiment [9] was “inactive” each time.

For `COCCOCC(OC)OC`, the Potency entry in experiment [1], in experiment [2], in experiment [6], in experiment [4] and in experiment [5] was “inactive” in each case.

For the compound `O=C(c1ccccc1)c1ccccc1`, the Potency entry in experiment [1], in experiment [2], in experiment [6], in [4] and in [5] was “inactive” each time.

`CCCCCCCC(=O)[O-].CCCCCCCC(=O)[O-].[Zn+2]`: the Potency entry in [1], in [2], in experiment [3], in experiment [4] and in experiment [5] was “inactive” each time.

`CN1CC[C@H](c2c(O)cc(O)c3c(=O)cc(-c4ccccc4Cl)oc23)[C@H](O)C1`: the Potency in experiment [1] was 0.276 µM (active); in experiment [2] it was 0.596 µM (active). Further, the Potency entry in experiment [3] and in experiment [4] was “inactive” throughout.

As to `CCNC(=O)[C@@H]1CCCN1C(=O)[C@H](CCCN=C(N)N)NC(=O)[C@H](CC(C)C)NC(=O)CNC(=O)[C@H](Cc1ccc(O)cc1)NC(=O)[C@H](CO)NC(=O)[C@H](Cc1c[nH]c2ccccc12)NC(=O)[C@H](Cc1cnc[nH]1)NC(=O)[C@@H]1CCC(=O)N1` ([pGlu]HWSYGLRP-NHEt), the Potency result in experiment [1], in experiment [2], in [3] and in [4] was “inactive” each time.

With `O=C(O)c1[nH]n(-c2ccc(S(=O)(=O)O)cc2)c(=O)c1N=Nc1ccc(S(=O)(=O)O)cc1`, the Potency result in experiment [1], in experiment [2], in [3], in experiment [4] and in experiment [5] was “inactive” throughout.

As to `O=C(O)Cn1c(=O)n(Cc2ccc(Br)cc2F)c(=O)c2ccc(Cl)cc21`, the Potency entry in experiment [1], in [2], in experiment [3], in [4] and in experiment [5] was “inactive” throughout.

Take `C[C@@H](O[C@H]1OCCN(Cc2n[nH]c(=O)[nH]2)[C@H]1c1ccc(F)cc1)c1cc(C(F)(F)F)cc(C(F)(F)F)c1`: the results for the Potency in [1] and in experiment [2] were 27.6 µM (active) and 26.6 µM (active), respectively. Besides, the Potency result in experiment [3] and in [4] was “inactive” each time.

On to `Nc1ccc(C(=O)OCC(O)CO)cc1` (stereo not drawn), for which the Potency result in [1], in experiment [2], in experiment [3], in experiment [4] and in experiment [5] was “inactive” throughout.

On to `CNC(=O)c1c(I)c(NC(C)=O)c(I)c(C(=O)O)c1I`, for which the Potency result in experiment [1], in [2], in [6], in experiment [4] and in experiment [5] was “inactive” throughout.

Take `O=C(Nc1ccc(Cl)cc1)Nc1ccc(Cl)c(Cl)c1`: the figures for the Potency in experiment [1] and in experiment [2] were 24.6 µM (active) and 23.7 µM (active), respectively. The Potency result in experiment [3] is “inactive”.

Turning to `O=C1[C@@H]2[C@H]3CC[C@H](C3)[C@@H]2C(=O)N1CCCCN1CCN(c2ncccn2)CC1`, the Potency result in experiment [1], in [2], in [6], in experiment [4] and in experiment [5] was “inactive” in each case.

Turning to `O=c1[nH]c2ccccc2c(=O)n1CCCl`, the Potency result in [1], in experiment [2], in [3], in experiment [4] and in experiment [5] was “inactive” in each case.

For the compound `O=C(O)C1CCC1`, the Potency result in experiment [1], in [2], in [3], in [4] and in experiment [5] was “inactive” each time.

As to `O=C(O)/C=C(\CC(=O)O)C(=O)O`, the Potency result in experiment [1], in experiment [2], in experiment [3], in experiment [4] and in experiment [5] was “inactive” each time.

As to `CNC(=O)c1cnn(-c2nc(N)c3ncn([C@@H]4O[C@H](CO)[C@@H](O)[C@H]4O)c3n2)c1`, the Potency entry in experiment [1], in [2], in experiment [3], in experiment [4] and in experiment [5] was “inactive” each time.

Regarding `CCCC(=O)O[C@]1(C(=O)COC(=O)CC)CC[C@H]2[C@@H]3CCC4=CC(=O)CC[C@]4(C)[C@H]3[C@@H](O)C[C@@]21C`, the Potency result in experiment [1], in experiment [2], in experiment [6], in [4], in experiment [5] and in experiment [7] was “inactive” in each case. For the same compound, the Potency result in experiment [8] and in experiment [9] was “inactive” throughout. For the same compound, the Potency in experiment [10] was 6.57 µM (active).

Consider `CN1CCC(=C2c3ccccc3CCc3cccnc32)CC1`, for which the Potency entry in [1], in [2], in experiment [3], in [4] and in experiment [5] was “inactive” throughout.

`C[C@H](N)C(=O)N[C@@H](C)C(=O)NC1[C@H]2CN(c3nc4c(cc3F)c(=O)c(C(=O)O)cn4-c3ccc(F)cc3F)C[C@@H]12` (stereo partly drawn): the Potency entry in [1], in [2], in experiment [3] and in experiment [4] was “inactive” each time.

Values taken from PubChem BioAssay (NCATS).
